Assay results as given in PubChem BioAssay (NCI).
This is part of a sample that, as a whole, favours compounds with a hit. Of some 83,000 tested, about 20% had one in any assay.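 Cell lines were cultured in 96-well plates, exposed to a single compound concentration, and assessed for percent growth 48 hours later.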 The source made the active and inactive calls.

Tested on: HT29 colon
Test: NCI-60 one-dose screen, 48 h (100 = growth as untreated, 0 = no growth, -100 = all killed)
Conditions: 10 µM unless noted
Protocol: Growth inhibition of the HT29 human tumor cell line is measured as a screen for anti-cancer activity. Cells are grown in 96 well plates and exposed to the test compound for 48 hours. Compounds are tested at a single concentration, which is 10^-5 M for most compounds. The reported endpoint is percent growth (GI% or GIPRCNT), where numbers from 0 - 100% represent growth inhibition, and numbers from -100% - 0 represent cell death. For example, a value of 40 represents 60% growth inhibition. A value of 0 means no net growth occurred over the course of the experiment. A value of -40 indicates 40% of cells at the beginning of the experiment died by the end of the experiment. A value of -100 means all cells are dead at the end of the experiment.
NCI-60 Human Tumor Cell Lines Screen was performed using the standard one-dose NCI protocol, which is described in more detail at https://dtp.cancer.gov/discovery_development/nci-60/default.htm.
Compounds with GIPRCNT values below 10 were considered active. Activity score was based on GIPRCNT using the following formula: […]
Score is 0 for GIPRCNT values of 100 or above, 50 for GIPRCNT values of 0, and 100 for GIPRCNT values of -100.

Row | Structure (SMILES) | growth
1 | COc1ccc(C(=O)C2=CC(=O)C(=O)C2)cc1OC | 98.1% (inactive)
2 | COc1cc2cc(Oc3ccc(NC(=O)Nc4cccc(C(F)(F)F)c4)cc3)c(C)nc2cc1OCCN1CCCCC1 | -81.7% (active)
3 | O=c1[nH]c(=S)[nH]c(=O)n1Cc1cccc2ccccc12 | 110% (inactive)
4 | Cc1c(C(=O)Nc2nc(-c3ccccc3)cs2)nnn1-c1ccccc1Br | 16.3% [50 µM] (inactive)
5 | OC[C@@H](O)[C@@H](O)CO | 106% (inactive)
6 | COc1ccc(-c2c3c(N)c4c(nc3nc3c2c(C)nn3-c2ccccc2)CCCCC4)cc1 | 41.4% (inactive)
7 | C=C[C@H]1C[C@@H]2C[C@@H]3[C@H]4C/C=C\C(=O)NCCCC5NC(=O)C(=C(O)/C=C/[C@@H]4CC(=O)[C@H]3[C@@H]2[C@H]1C)C5=O (stereo not given in full) | -76% (active)
8 | COc1cccc(OC)c1OC(=O)c1ccccc1 | 107% (inactive)
9 | Cc1ccc2c(N/N=C\c3ccco3)cc(C)nc2n1 | 26.6% (inactive)
10 | COc1ccc(-c2csc3c2-n2cccc2C3=O)cc1O | 23.9% (inactive)
11 | CC1(C)CC(=O)C2=C(C1)Nc1cc3c(cc1C2c1ccc(F)cc1)OCO3 (stereo not given) | 93.2% (inactive)
12 | O=c1nc(NO)[nH]c(=O)n1Cc1ccc(F)cc1 | 105% (inactive)
13 | C=CC(=O)N1CC2(CC(n3nc(-c4ccc(Oc5ccccc5)cc4)c4c(N)ncnc43)C2)C1 | 31.7% (inactive)
14 | Cn1c2ccc(Cl)cc2c2nn(C(=O)c3ccccc3)c(=O)nc21 | 108% (inactive)
15 | CN1CCN(c2ccc3nc(-c4ccc5nc(-c6ccc(C(F)(F)F)cc6)[nH]c5c4)[nH]c3c2)CC1 | 29.2% (inactive)
16 | CCCCCCCC/C=C\CCCCCCCCOc1cccc(CC(=O)NCC[N+](C)(C)C)c1 | 48.3% (inactive)
17 | CCOC(=O)c1c(Cl)c2c(n1Cc1cc(OC)cc(OC)c1)-c1oncc1CCC2 | 3.92% (active)
18 | COc1ccc(/C=C/C(=O)N2CCC(O)CC2)cc1OC1CCCC1 | 102% (inactive)
19 | CCN1CCN(c2nc3ccccc3c3c(=O)c4cc(F)ccc4sc23)CC1 | 28% (inactive)
20 | Cc1cccc2c(=O)c3c(sc12)c(NCCCN)nc1ccccc13 | -52.8% (active)

Row | Structure (SMILES) | growth
21 | O=C(N/N=C/c1ccc(OC(F)F)c(OC2CCCC2)c1)c1cnn2c1NC(c1ccccc1)C2 (stereo not given) | 81.7% (inactive)
22 | CN1CCN(C)c2cncc(Br)c2C1=O | 107% (inactive)
23 | C(=C\c1ccccc1)/CN1CCN(C(c2ccccc2)c2ccccc2)CC1 | 83.1% (inactive)
24 | COc1ccc(/C=N/NC(=O)c2cnn(CC(O)Cc3ccccc3)c2N)cc1OC1CCCC1 (stereo not given) | 93.6% (inactive)
25 | O=C1/C(=C/c2ccccc2F)CNC/C1=C\c1ccccc1F | -35.4% (active)
26 | O=C(Nc1ccccc1)Oc1cccc2cccnc12 | 28.5% (inactive)
27 | Cc1nc(NN)c([N+](=O)[O-])c(NN)n1 | 108% (inactive)
28 | O=C1C(N2CCOCC2)=Cc2cccc3cccc1c23 | 92.4% (inactive)
29 | CCCCCCCC/C=C\CCCCCCCCOc1cccc(CC(=O)NCC[N+]2(C)CCOCC2)c1 | 53.5% (inactive)
30 | NC(=O)c1cc(Cl)ccc1NC(=O)COc1ccccc1 | 17.6% (inactive)
31 | Cc1ccc(-c2nnc(COc3ccc(-c4nnc(N)s4)cc3)o2)cc1 | 81.5% (inactive)
32 | COc1cc(-c2nc(Nc3nc4ccccc4[nH]3)nc(N)c2C#N)cc(OC)c1OC | 32% (inactive)
33 | CC(C)OC1=C(Cl)C(=O)c2ccccc2C1=O | 113% (inactive)
34 | O=C1N/C(=C\c2ccccc2)c2ncccc21 | 113% (inactive)
35 | CCC(=O)Nc1nnc(Cc2ccc(OC)c(OC)c2)s1 | -46.9% (active)
36 | Cc1ccc(S(=O)(=O)c2ccc3[nH]c(=O)[nH]c(=O)c3c2)cc1 | 107% (inactive)
37 | COC(=O)C1C2CC3c4[nH]c5cc(OC)ccc5c4CCN3CC2CC(OC2CCCCO2)C1OC (stereo not given) | 94.4% (inactive)
38 | O=C(Nc1ccc(F)cc1)c1ccc(C(=O)Nc2ccc(F)cc2)cc1 | 97.7% (inactive)
39 | CC1(C)N=C(N)N=C(N)N1c1cccc(/C=C/C=C/c2cccc([N+](=O)[O-])c2)c1 | 11.5% (inactive)
40 | CCCCCCCCCCCCCCn1c2ccccc2c2c3c(c4c5cc(OC)ccc5oc4c21)C(=O)NC3=O | 103% (inactive)
